Source: PubChem
The full list was thinned out, with hits kept by preference.
ROC1-CUL1 inh: inhibitors of human ROC1-CUL1 ubiquitin ligase activity; P62877+Q13616; in vitro K48 di-Ub FRET, acceptor:donor ratio, 45 min; inhibition, % at 10 µM; 140,000 tested, 0.6% active; AID 1347404; in the data active = inhibition above about 25%
Target sequence (P62877 whole entry, looked up): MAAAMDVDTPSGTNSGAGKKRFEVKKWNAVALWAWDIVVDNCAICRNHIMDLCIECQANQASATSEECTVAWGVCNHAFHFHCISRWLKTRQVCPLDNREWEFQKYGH
Target sequence (Q13616 whole entry, looked up): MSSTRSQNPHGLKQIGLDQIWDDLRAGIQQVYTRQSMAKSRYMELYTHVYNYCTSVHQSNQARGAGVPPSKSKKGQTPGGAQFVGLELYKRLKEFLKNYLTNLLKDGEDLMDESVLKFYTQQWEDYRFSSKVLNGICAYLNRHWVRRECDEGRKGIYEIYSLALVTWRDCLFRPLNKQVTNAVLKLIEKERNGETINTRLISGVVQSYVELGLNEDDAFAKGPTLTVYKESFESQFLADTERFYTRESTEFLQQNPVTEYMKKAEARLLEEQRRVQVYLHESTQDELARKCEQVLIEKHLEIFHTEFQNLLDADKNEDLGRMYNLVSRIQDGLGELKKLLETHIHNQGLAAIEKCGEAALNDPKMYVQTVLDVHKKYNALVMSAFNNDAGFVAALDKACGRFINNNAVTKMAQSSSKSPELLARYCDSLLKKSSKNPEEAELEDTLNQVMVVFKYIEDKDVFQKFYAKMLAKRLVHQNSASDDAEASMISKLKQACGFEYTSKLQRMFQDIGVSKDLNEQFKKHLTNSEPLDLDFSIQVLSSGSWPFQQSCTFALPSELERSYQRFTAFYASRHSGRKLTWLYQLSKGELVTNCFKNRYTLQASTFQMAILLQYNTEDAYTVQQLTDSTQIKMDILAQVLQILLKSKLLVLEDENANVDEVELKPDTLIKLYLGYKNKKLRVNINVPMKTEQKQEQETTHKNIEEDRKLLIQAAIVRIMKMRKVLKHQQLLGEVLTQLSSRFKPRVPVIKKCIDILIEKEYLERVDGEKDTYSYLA
Starred values were filed as active, the others as inactive.

SMILES | ROC1-CUL1 inh
O=C(c1ccccc1)c1coc2c1cc(O)c1ccccc12 | -3.4
CCCCCC(=O)Nc1sc2c(c1C(N)=O)CCCCCC2 | -1.4
CC1=NN(c2ccc(S(N)(=O)=O)cc2)C(=O)C1=Nc1ccc(N(C)C)cc1 | 64.2*
COc1ccc(NC(=O)Cc2noc3c(C)cccc23)cc1 | -7.4
NN1C(=O)/C(=C/c2ccc(O)c(Br)c2)SC1=S | 50.1*
Cc1ccc(-c2[nH]nc3c2C(c2ccc4c(c2)OCO4)C(C#N)C(=N)O3)cc1 (stereo unspecified) | 1.0
O=C1NC(=O)C(=Cc2cc(O)c(O)c(Br)c2)C(=O)N1 | 49.3*
CCOc1cc(/C=C2\C(=O)NN(c3ccc(I)cc3)C2=O)ccc1O | 0.0
COc1ccc(S(=O)(=O)Nc2ccc(-c3cn4ccsc4n3)cc2)cc1 | 96.7*
CCc1ccc(S(=O)(=O)n2nnc3ccccc32)cc1 | 26.1*
O=C(C1CCOCC1)N1CCCC(CCc2ccc(F)cc2F)C1 (stereo unspecified) | -1.2
CSc1ccc(C2N(c3ccc(C)cc3)CCN2c2ccc(C)cc2)cc1 | -15.8
CC(C)c1ccc(C(=O)NC(C)c2ccccc2)cc1 (stereo unspecified) | -1.3
COc1cc(S(=O)(=O)N2CCCCC2C)c(OC)cc1Br (stereo unspecified) | 6.6
COCCN1C(=O)/C(=C/c2ccc(-c3ccc(C(=O)O)c(Cl)c3)o2)SC1=Nc1ccccc1 | 1.9
COc1ccc(CN2C[C@@H]3C[C@@H](c4ccsc4)N4CCC[C@@]34C2=O)cc1 | 4.0
CCOc1cc(/C=C2\C(=O)NN(c3ccccc3)C2=O)cc(Br)c1OCc1ccc(C)cc1 | 8.6
COCc1cn(CC2CCN(C(=O)NCc3ccccc3F)CC2)nn1 | -7.8
Cc1cccc(COc2ccc(C3c4c(n[nH]c4-c4ccc(Cl)cc4)OC(=N)C3C#N)cc2)c1 (stereo unspecified) | 1.5
CCOC(=O)c1cc(-c2ccc(/C=C3/C(=O)ON=C3C)o2)ccc1Cl | -2.1
N#Cc1cc(Br)c(OC(=O)c2ccccc2)c(Br)c1 | 2.7
COc1ccc(-c2csc(NC(=O)c3cccc4c3-c3ccccc3C4=O)n2)cc1 | -7.1
O=C(c1ccc(=O)[nH]c1)N1CCC2(CCCN(Cc3ccc(F)c(F)c3)C2)C1 (stereo unspecified) | -5.0
CC1(C)CC(=O)C2C(=Nc3ncnn3C2c2ccccc2)C1 (stereo unspecified) | 5.4
O=C1Nc2ccc(Br)cc2C1=Cc1nc2ccccc2c(=O)n1Cc1ccccc1 | -4.1
SMILES | ROC1-CUL1 inh
O=C1C(=O)/C(=C/c2ccccc2)CCC/C1=C/c1ccccc1 | -1.3
Cc1sc2nc(-c3ccc(-c4ccc(Cl)c(C(=O)O)c4)o3)[nH]c(=O)c2c1C | 47.2*
O=C1CC(=O)c2sc3nc(-c4cccs4)cc(-c4ccc(F)cc4)c3c2N1 | 26.1*
Cc1c(Cl)cccc1N=C1NC(=O)/C(=C/c2ccc(N(C)C)cc2)S1 | 2.6
CC(=O)c1cc(CN2CCCC(Nc3ccc(F)c(F)c3)C2)cs1 (stereo unspecified) | 1.9
CCN(CC1CCN(C2CCN(C)CC2)CC1)C(=O)c1cc(C)[nH]n1 | 25.8*
O=C(O)CCSc1ncnc2ccccc12 | 8.2
CCCCN1C(=O)C(=Cc2cccs2)C(=O)N(CCCC)C1=S | 4.0
Cc1ccccc1N(c1ccc([N+](=O)[O-])cn1)c1ccc([N+](=O)[O-])cn1 | 5.9
Cc1ccc(C(n2nc(C)cc2C)n2nc(C)cc2C)cc1 | -3.1
COc1cc(/C=C2\C(=O)NN(c3ccc(Br)cc3)C2=O)cc(OC)c1OC | -7.5
CC(C)(C)c1ccc(-c2n[nH]c(=S)n2-c2ccccc2)cc1 | -5.2
COc1ccc(CNc2nc3c(-c4cccc(F)c4)nnn3c3ccccc23)cc1 | 1.9
COC(=O)C(Cc1c[nH]c2ccccc12)NC(=O)C12CC3CC(CC(C3)C1)C2 (stereo unspecified) | 0.3
O=C(O)c1ccccc1-c1c2cc(Cl)c(=O)cc-2oc2c1CC(Cl)C(O)=C2 (stereo unspecified) | 128.8*
O=C(N/N=C/c1cccc(Cl)c1Cl)c1ccc(O)c(O)c1 | 54.8*
O=C1CSC2(C(=O)Nc3ccccc32)N1c1ccc(Br)cc1 (stereo unspecified) | 0.4
C[C@H](CCC(=O)O)[C@H]1CCC2C3CC[C@@H]4C[C@H](OC=O)CC[C@]4(C)C3CC[C@@]21C (stereo partly specified) | 2.3
COc1ccc(CCN2CCC(CN(C)C(=O)C3CCOC3)CC2)cc1 (stereo unspecified) | -16.1
Cc1nn(C(C)C)c(C)c1CN(C)C(=O)Cn1ncc(N(C)C)cc1=O | 3.2
Cc1ccc(N2NC(=O)/C(=C/c3ccc(F)cc3)C2=O)cc1 | 71.3*
CCN1/C(=C\C(=O)c2ccco2)Sc2ccccc21 | -6.5
Cc1cc(C)nc(NS(=O)(=O)c2ccc(NC(=O)COc3ccc(Cl)cc3C)cc2)n1 | 2.7
Cc1ncoc1C(=O)N1CCCC(CCc2cccc(F)c2)C1 (stereo unspecified) | 8.5
COc1cc(/C=C2\C(=O)NN(c3ccccc3)C2=O)cc(Cl)c1OCc1ccc(C)cc1 | 39.4*
SMILES | ROC1-CUL1 inh
O=C(NC(NC(=S)Nc1c(Cl)cccc1Cl)C(Cl)(Cl)Cl)c1cccc2ccccc12 (stereo unspecified) | -11.2
CCOc1ccc2nc(N3C(=O)C(=O)C(C(=O)c4cc5ccccc5o4)C3c3cccc(Oc4ccccc4)c3)sc2c1 (stereo unspecified) | -2.3
COc1ccc(/C=C2\C(=O)NN(c3ccc(F)cc3)C2=O)cc1 | -3.6
Cc1ccc(-c2nnc(SCC(=O)Nc3c(C)cccc3C)n2N)cc1 | -6.3
COc1ccccc1C1CC(c2ccccc2)=NN1c1ccccc1 (stereo unspecified) | -4.9
O=C(c1ccc(Cl)s1)N1CCN(S(=O)(=O)c2ccc(F)cc2)CC1 | 10.2
O=C1NN(c2ccc(Cl)c(Cl)c2)C(=O)/C1=C/c1ccc(Br)cc1 | 57.4*
O=C(c1ccc(Cl)s1)N1CCN(c2cccc(Cl)c2)CC1 | 2.7
O=C(CSc1n[nH]c(-c2ccccc2)n1)c1ccc(O)c(O)c1 | 27.0*
COc1cc(C(=O)O)ccc1OC(=O)c1ccccc1OC(C)=O | 2.8
COc1cc(/C=C2\C(=O)NN(c3ccccc3)C2=O)cc(Br)c1OC(=O)C12CC3CC(CC(C3)C1)C2 | 27.4*
CCc1ccc(N2NC(=O)/C(=C\c3cccs3)C2=O)cc1 | 5.3
Cc1ccc(N2NC(=O)/C(=C\c3ccc(N(C)C)c(Br)c3)C2=O)cc1Cl | 2.0
Cc1ccc(OCCCOc2ccc(Br)cc2/C=C2\C(=O)NN(c3ccccc3)C2=O)cc1 | 60.6*
Cc1cc(C(=O)O)ccc1-c1ccc(/C=C2\SC(=O)N(CC(=O)N3CCOCC3)C2=O)o1 | 0.1
CC(C)C(=O)Nc1nc2ccccc2s1 | 1.1
Nc1c(C(=O)OCc2ccccc2)sc2nc(-c3cccnc3)ccc12 | 5.4
Cc1ccc(Cl)cc1N1CCN(S(=O)(=O)N2CCCC2)CC1 | 7.8
CCCOC(=O)c1c(NC(=O)c2ccccc2F)sc2c1CCCC2 | 4.1
